Compound activity as filed in PubChem BioAssay.
Rows were chosen to be rich in hits. Some 3.1% of all compounds tested hit in one or more screens of this group.
Mito fusion act: inhibitors of mitochondrial division or activators of mitochondrial fusion; S. cerevisiae fusion-defective mutant growth rescue, CellTiterGlo 48 h; AID 485298; Potency, µM (series often up to 46.1 µM), without a hit: at the highest dose growth rescue (activation), hits mostly activators; 320,000 compounds, 0.23% hits; further: % of control where 0% means no effect; nearly all actives have a fitted effect of over 45% in size
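Temperature-sensitive fusion-defective S. cerevisiae (e.g. fzo1-1, mgm1-5) were grown with compound in YPEG medium (3% ethanol, 3% glycerol) for 48 hours at 37C. Growth rescue was measured as viability by CellTiterGlo luminescence after 10 minutes at ambient.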
Nrf2 inh: blocks Nrf2 signaling; A549 ARE-Fluc reporter, luciferase luminescence, 18-24 h; Potency, µM (doses to about 46 µM), without a hit: top-dose activity change, negative = inhibition, actives largely listed as inhibitors; 360,000 compounds, 2.1% hits; AID 504444; further: on the % scale 0 is the no-effect control and ±100 the full control effect; nearly all actives have a fitted effect of over 60% in size
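In this cell-based qHTS, ARE-driven firefly luciferase in A549 cells reports Nrf2 activity; the luminescent signal after BugLite lysis is the measured value, with a prior CellTiter-Fluor read for cell health.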
TrxR1 substrate: rat thioredoxin reductase 1 substrate activity; AID 588456; purified TrxR1 substrate turnover, NADPH consumption readout; 390,000 compounds, 0.01% hits; O89049; Potency, µM (titrated, usually from 114 µM), inactives show top-dose activity change, negative = substrate turnover; further: on the % scale 0 is the no-effect control and ±100 the full control effect; nearly all actives have a fitted effect of over 50% in size
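Rat TrxR1, dispensed at 90 nM, was prereduced with 400 uM NADPH (final) for 5 min at ~22 deg C, then incubated with compound 15 min before 400 uM selenite. A first-read NADPH fluorescence drop versus no-compound background flagged substrates.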
TrxR1 inh: blocks rat thioredoxin reductase 1 | O89049 | recombinant rTrxR1, NADPH fluorescence consumption, selenite substrate | Potency, µM (series often up to 114 µM), inactives show at the highest dose activity change, negative = inhibition, actives largely listed as inhibitors | 390,000 compounds, 1% hits; further: on the % scale 0 is the no-effect control and ±100 the full control effect; nearly all actives have a fitted effect of over 65% in size
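Rat TrxR1 (90 nM in the dispensed reagent) was pre-reduced with 400 uM NADPH for 5 min at room temperature, then incubated with compound for 15 min. After 400 uM selenite was added, NADPH fluorescence (Ex 340/Em 450 nm) was followed for 8 min.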
IDH1 R132H inh: blocks human mutant IDH1 R132H enzyme. O75874. IDH1-R132H enzyme, NADPH consumption, diaphorase/resazurin fluorescence. Potency, µM (titrated, usually from 76.6 µM), inactives show at the highest dose activity change, negative = inhibition, hits mostly inhibitors. 390,000 compounds, 0.093% hits; further: on the % scale 0 is the no-effect control and ±100 the full control effect; nearly all actives have a fitted effect of over 65% in size
Target sequence (O75874 whole entry R132H, stated change not applied): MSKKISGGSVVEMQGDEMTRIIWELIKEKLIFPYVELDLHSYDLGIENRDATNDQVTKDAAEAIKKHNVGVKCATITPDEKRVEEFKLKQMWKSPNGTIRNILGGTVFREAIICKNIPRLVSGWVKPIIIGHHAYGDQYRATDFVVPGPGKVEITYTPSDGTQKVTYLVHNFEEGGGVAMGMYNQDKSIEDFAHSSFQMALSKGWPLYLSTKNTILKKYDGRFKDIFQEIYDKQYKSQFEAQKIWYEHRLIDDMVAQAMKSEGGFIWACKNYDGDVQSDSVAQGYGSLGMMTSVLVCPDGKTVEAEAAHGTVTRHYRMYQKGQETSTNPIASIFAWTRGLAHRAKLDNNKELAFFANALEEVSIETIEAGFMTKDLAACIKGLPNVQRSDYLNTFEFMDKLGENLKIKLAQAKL
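IDH1-R132H (0.5 ug/mL) preincubated 30 min with compound, then NADPH (0.016 mM) and alpha-KG (2 mM) added; 80 min at RT, pH 7.5. Remaining NADPH coupled via diaphorase/resazurin to fluorescence (540/590 nm); concentration-response curves normalized to no-enzyme control.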
A549 viability: kills or reduces viability of A549 cells in Nrf2 counter-screen; A549 ARE-Fluc cells, CellTiter-Fluor viability, 18-24 h; 390,000 compounds, 0.16% hits; Potency, µM (titrated, usually from 46 µM), inactives show at the top dose activity change, negative = cytotoxicity, most hits filed as inhibitors; further: on the % scale 0 is the no-effect control and ±100 the full control effect
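Cytotoxicity counterscreen: CellTiter-Fluor fluorescence was measured in A549 ARE_Fluc cells after 18-24 h of compound exposure in a concentration series. The subsequent BugLite luminescent read reports ARE-luciferase activity.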
Active calls of the source: *; ? = inconclusive; · = no result given; ! = a repeat was not active; [ ] = dose if it differs, or a comment. The call rests on the fitted dose curve; in most records, active means well fitted curve in the direction sought with a large enough effect; inconclusive means small, poorly fitted or top-dose-only effect, or another doubt; inactive means no such curve, though single readings can be large; an effect the other way counts as inactive or inconclusive. Potency means the concentration at half of the fitted maximal effect.

SMILES | Mito fusion act | Nrf2 inh | TrxR1 substrate | TrxR1 inh | IDH1 R132H inh | A549 viability
Cc1cccc(N2CCN(C(=O)Cn3ncc4c3-c3ccccc3OC4)CC2)c1C | · | -7% | 2% | 16% | -3% | 0%
Nc1c(Br)c(=O)[nH]c(=O)n1-c1ccc(F)cc1 | -12% | -3% | -1% | 40µM* | 0% | -3%
Cc1sc2nc(C3CCCCC3)nc(SCC(=O)N3CC(=O)Nc4ccccc43)c2c1C | 3% | -23% | 3% | 4% | 2% | -10%
O=C(Cn1c(=O)n2nc(-c3cccc(F)c3)nc2c2ccccc21)N1CCN(c2ccccc2F)CC1 | · | · | 12%[57.1 µM] | 21%[57.1 µM] | 11% | 11%
CC1CCN(c2ccc(C(=O)Nc3ccc4c(c3)OCO4)cc2[N+](=O)[O-])CC1 | ? | 9.2µM* | 6%[57.1 µM] | 15%[57.1 µM] | 22% | -8%
COc1ccc(NC(=O)c2ccc(COc3ccccc3Br)o2)cc1OC | 5% | 23µM* | -7% | -20% | 1% | -14%
Cc1ccc(Sc2c(C#N)c(-c3ccccc3)nn2C)cc1 | -1% | 5.8µM* | 6% | 10% | 1% | -28%[1.84 µM]
Cc1c(CCOC(=O)c2ccc(N3CCOCC3)c([N+](=O)[O-])c2)sc[n+]1CC#N | 4% | 16µM* | 1% | ? | ? | ?
C=CCOC(=O)/C(=C/c1ccco1)NC(=O)/C=C/c1ccccc1 | 0% | -8% | -5% | 18µM* | 7% | -1%
CCOC(=O)c1c(-c2ccc(C)o2)csc1NC(=O)CN1CCCCC1 | -4% | -20% | 9%[57.1 µM] | -59% | -1% | 0%
Cc1nc(-c2ccc(S(=O)(=O)N3CCCCCC3)cc2)cs1 | 2% | 0% | -3% | -2% | 1% | -5%
CCOC(=O)c1cccc(NC(=O)c2cccnc2)c1 | -4% | · | 12%[57.1 µM] | 14% | 7% | 4%
Cc1ccc(NC(=O)CSc2nc3ccc(NC(=O)COc4ccc(C)cc4)cc3s2)cc1 | · | 6% | -1% | 20% | -7% | 0%
O=C(NCCCN1CCN(c2ccccc2F)CC1)c1nnc(Cc2ccc(Cl)cc2Cl)o1 | · | 18µM* | -4% | 5% | 10% | -15%
CSc1ncc(C(=O)N2CCN(c3cccc(Cl)c3)CC2)c(C)n1 | · | -5% | -6% | 12% | 23% | 3%
Cc1ccc(-c2nnc(-c3ccc(NC(=O)Cc4cccs4)cc3)o2)cc1 | 0% | 9.2µM* | 29% | 34% | 2% | 13µM*
CC(C)Oc1ccc(CNC(=O)c2cccc(NC(=O)N3CCSc4ncccc43)c2)cc1 | · | 23µM* | -3% | -1% | -15% | 4%
O=C(O)CCc1nc(-c2ccccc2)c(-c2ccccc2)o1 | 16µM*! | · | 16%[57.1 µM] | 17%[57.1 µM] | · | ·
NC(=O)C(OC(=O)CNC(=O)C1CCCCC1)c1ccccc1 (centres undefined) | · | 7% | 5% | 16%[0.0914 µM] | · | -4%
COc1ccc(Br)cc1CN(C)CC(=O)NCCc1ccccc1 | -2% | 2% | 0%[57.1 µM] | 33%[57.1 µM] | 6% | -1%
